Where “and” joins values, the source holds several entries; their conditions need not be identical. Equal entries are not always repeated. Calls of active or inactive are those of the source. A call without a number means that no potency is given here. Unless noted, calls come from the whole dose curve; as a rule, active = well fitted curve in the direction sought with a large enough effect in the repeat runs; inconclusive = weak or mixed curves; inactive = no such curve, though single readings can be large; an effect the other way counts as inactive or inconclusive.
Legend:
[1] = qHTS assay for small molecules that induce genotoxicity in human embryonic kidney cells expressing luciferase-tagged ATAD5 (AID 651632); note: nearly all actives have a fitted effect of over 15% in size; note: potency is the fitted concentration of half-maximal effect
Summary of the method: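 Concentration-response screen for ATAD5 upregulation in HEK293T luciferase reporter cells; 16 hr treatment at 37C, then luminescence after 30 min with Amplite at room temperature.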

[2] = qHTS assay for small molecules that induce genotoxicity in human embryonic kidney cells expressing luciferase-tagged ATAD5 - cell viability (AID 651634; calls by dose curve; note: nearly all actives have a fitted effect of over 25% in size; note: potency is the fitted concentration of half-maximal effect)
Summary of the method: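 15.5 hr compound or vehicle exposure of HEK293T cells expressing luciferase-tagged ATAD5 at 37C; live-cell protease activity is read by fluorescence after 30 min of CellTiter-Fluor.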

[3] = qHTS assay for small molecule disruptors of the mitochondrial membrane potential - cell viability (AID 720634; calls by dose curve;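 note: human HepG2 liver cancer cells; nearly all actives have a fitted effect of over 20% in size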)
Summary of the method: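 In this qHTS format, HepG2 cells plated overnight were pinned with compound, incubated 1 hr, and assayed for ATP luminescence with CellTiter-Glo after m-MPI dye addition.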

[4] = qHTS assay for small molecule disruptors of the mitochondrial membrane potential (AID 720635); note: potency is the fitted concentration of half-maximal effect
Summary of the method: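 HepG2 cells exposed to compound 1 hr at 37C, then Mito-MPS dye 30 min. Ratio read of aggregate (540/590 nm) versus monomer (490/535 nm) fluorescence.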

[5] = qHTS assay to test for compound auto fluorescence at 590 nm (red) in HepG2 cells (AID 720674)
Summary of the method: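 Seeding: 2,000 HepG2 cells/well, MEM/10% FBS, overnight 37 C. Dosing: compound vs DMSO. Incubation: 1 hr, 37 C, 5% CO2. Read: fluorescence 540 ex/590 em, Rose Bengal sodium as red reference.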

[6] = qHTS assay to test for compound auto fluorescence at 535 nm (green) in HepG2 cells (AID 720675); note: potency is the fitted concentration of half-maximal effect
[7] = qHTS assay to test for compound auto fluorescence at 460 nm (blue) in HEK293 cells (AID 720678)
Summary of the method: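 Intrinsic compound fluorescence is recorded in live HEK293 cultures after overnight incubation at 37C, 5% CO2, using excitation 405 nm and emission 460 nm. Values are referenced to triamterene.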

[8] = qHTS assay to test for compound auto fluorescence at 590 nm (red) in HEK293 cells (AID 720679)
Summary of the method: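 Red autofluorescence, HEK293 cells: 2,000 cells/well; attach 4-5 hr 37C; add 23 nL cpd or DMSO; incubate o/n 37C 5% CO2; read Ex540/Em590; Rose Bengal sodium reference.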

[9] = qHTS assay to test for compound auto fluorescence at 535 nm (green) in HEK293 cells (AID 720680)
[10] = qHTS assay to test for compound auto fluorescence at 460 nm (blue) in HEK293 cell free culture (AID 720681)
Summary of the method: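 Compounds were added to cell-free DMEM with 10% FBS and fluorescence read directly. The blue channel used 405 nm excitation and 460 nm emission, with triamterene as the reference fluorophore.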

[11] = qHTS assay to test for compound auto fluorescence at 535 nm (green) in HEK293 cell free culture (AID 720682)
Summary of the method: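 Green-channel intensity (Ex/Em 485/535 nm) was recorded from compound-treated wells containing only DMEM with 10% FBS. Fluorescein provided the equivalency standard.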

[12] = qHTS assay to test for compound auto fluorescence at 590 nm (red) in HEK293 cell free culture (AID 720683)
Summary of the method: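 Cell-free wells of DMEM with 10% FBS received compound, and intrinsic fluorescence was read at excitation/emission 540/590 nm. Values expressed as equivalence to Rose Bengal sodium.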

[13] = qHTS assay to test for compound auto fluorescence at 590 nm (red) in HepG2 cell free culture (AID 720684)
Summary of the method: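 Rose Bengal sodium served as the reference for red signal. Test compounds were dispensed into serum-containing MEM (10% FBS) without cells, and plates were read at 540/590 nm.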

[14] = qHTS assay to test for compound auto fluorescence at 460 nm (blue) in HepG2 cell free culture (AID 720685)
Summary of the method: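 Cell-free plates of MEM plus 10% FBS received 23 nL compound or DMSO vehicle; blue-channel (405/460 nm) intensity scored against triamterene as reference fluorophore.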

[15] = qHTS assay to test for compound auto fluorescence at 535 nm (green) in HepG2 cell free culture (AID 720686); note: potency is the fitted concentration of half-maximal effect
[16] = qHTS assay to test for compound auto fluorescence at 460 nm (blue) in HepG2 cells (AID 720687)
Summary of the method: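 HepG2 cells in MEM with 10% FBS, attached overnight at 37 C, were exposed to compound or DMSO for 1 hr at 37 C, 5% CO2. Blue fluorescence was read at 405/460 nm, with triamterene as reference fluorophore.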

[17] = molecular target: Glucocorticoid receptor (Homo sapiens) (UniProt P04150); assay: qHTS assay to identify small molecule agonists of the glucocorticoid receptor (GR) signaling pathway (AID 720691; active = well fitted activation curve with a large enough effect in the signal ratio in the repeat runs, not every such curve was filed as active; inconclusive = weak or mixed curves, or effect the other way; inactive = no such curve, though single readings can be large or run the other way; the % refers to the signal ratio; note: potency is the fitted concentration of half-maximal effect); details: GR-bla HeLa, beta-lactamase reporter ratio, 18 h; activation: at 62.4 µM (top of the series)
Chain of Glucocorticoid receptor (Homo sapiens) (P04150 whole entry, looked up): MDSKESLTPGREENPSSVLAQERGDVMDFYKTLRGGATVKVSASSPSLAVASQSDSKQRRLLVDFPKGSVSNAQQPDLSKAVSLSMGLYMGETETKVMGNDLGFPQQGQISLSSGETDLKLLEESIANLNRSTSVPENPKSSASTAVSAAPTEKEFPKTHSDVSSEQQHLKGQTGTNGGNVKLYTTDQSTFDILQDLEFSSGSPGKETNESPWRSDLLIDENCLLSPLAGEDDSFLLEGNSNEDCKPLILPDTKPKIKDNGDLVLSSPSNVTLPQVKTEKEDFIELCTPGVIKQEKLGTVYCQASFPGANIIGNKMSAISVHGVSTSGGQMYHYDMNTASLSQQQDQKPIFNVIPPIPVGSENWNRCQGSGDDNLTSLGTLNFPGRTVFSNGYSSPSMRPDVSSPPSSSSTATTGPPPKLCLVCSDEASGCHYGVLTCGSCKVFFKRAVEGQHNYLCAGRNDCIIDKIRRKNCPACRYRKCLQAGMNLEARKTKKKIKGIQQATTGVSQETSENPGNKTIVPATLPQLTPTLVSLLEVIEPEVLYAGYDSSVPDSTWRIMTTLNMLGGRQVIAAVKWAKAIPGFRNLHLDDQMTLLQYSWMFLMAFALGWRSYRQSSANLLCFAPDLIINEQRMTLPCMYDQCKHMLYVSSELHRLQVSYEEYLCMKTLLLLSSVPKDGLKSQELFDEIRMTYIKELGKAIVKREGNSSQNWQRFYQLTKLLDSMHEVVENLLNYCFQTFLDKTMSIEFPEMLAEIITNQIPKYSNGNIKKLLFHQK
Summary of the method: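 Measures GR pathway activation through a GRE-beta-lactamase reporter stably integrated in HeLa cells, with 18 h compound treatment at 37 C and fluorescence detection using a FRET substrate.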

[18] = molecular target: Glucocorticoid receptor (Homo sapiens) (UniProt P04150); assay: qHTS assay to identify small molecule antagonists of the glucocorticoid receptor (GR) signaling pathway (AID 720692; active = well fitted inhibition curve with a large enough effect in the signal ratio in the repeat runs, not every such curve was filed as active; inconclusive = weak or mixed curves, or effect the other way; inactive = no such curve, though single readings can be large or run the other way; the % refers to the signal ratio; note: potency is the fitted concentration of half-maximal effect)
Summary of the method: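 Tox21 10K library screened in concentration-response for blockade of dexamethasone (5 nM final)-induced GRE-bla reporter activity in HeLa cells; 18 h treatment, fluorescence read.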

[19] = qHTS assay for small molecule agonists of the p53 signaling pathway - cell viability (AID 651633; calls by dose curve; note: nearly all actives have a fitted effect of over 30% in size; note: potency is the fitted concentration of half-maximal effect)
Summary of the method: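 p53RE-bla cells were treated with compound for 16 hours at 37 C. Cytotoxicity was then measured as CellTiter-Glo luminescence after 30 min at room temperature.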
Tags give direction and shape of the fitted curve or compound fluorescence and quenching.

| SMILES | Potency [1] | Potency [2] | Potency [3] | Potency [4] | Potency [5] | Potency [6] | Potency [7] | Potency [8] | outcome [9] | Potency [10] | outcome [11] | Potency [12] | Potency [13] | Potency [14] | Potency [15] | Potency [16] | Potency [17] | Potency [18] | Potency [19] |
| --- | --- | --- | --- | --- | --- | --- | --- | --- | --- | --- | --- | --- | --- | --- | --- | --- | --- | --- | --- |
| CCCC(C)c1ccccc1O (stereo not given) | inactive | inactive | inactive | 30.6 µM (active) | inactive | inactive | inactive | inactive | inactive | inactive | inactive | inactive | inactive | inactive | inactive | inactive | inactive | inactive |  |
| O=C1CCCCCN1SSN1CCCCCC1=O | inactive |  | inactive |  | inactive | inactive | inactive | inactive | inactive | inactive | inactive | inactive | inactive | inactive |  | inactive |  |  | inactive |
| CCC1=C[C@@H]2CN(C1)Cc1c([nH]c3ccccc13)[C@@](C(=O)OC)(c1cc3c(cc1OC)N(C)[C@H]1[C@@](O)(C(=O)OC)[C@H](OC(C)=O)[C@]4(CC)C=CCN5CC[C@]31[C@@H]54)C2 | 2.37 µM (active) | 1.19 µM (active) | inactive |  | inactive | inactive | inactive | inactive | inactive | inactive | inactive | inactive | inactive | inactive | inactive | inactive | inactive |  |  |
| C/C=C1/C(=O)C[C@H]2[C@@H]3CCC4=CC(=O)CC[C@]4(C)[C@H]3CC[C@]12C | inactive | inactive | inactive | inactive | inactive | inactive | inactive |  | inactive | inactive | inactive | inactive | inactive | inactive | inactive |  |  |  |  |
| CCCCCCCCCOC(=O)c1ccc(O)cc1 | inactive |  |  | 4.27 µM (active) | inactive | inactive | inactive | inactive | inactive | inactive | inactive | inactive | inactive | inactive | inactive | inactive |  |  | 60.3 µM (active) |
| Cc1cc(O)c2ccccc2c1O | inactive | inactive | inactive |  | inactive | inactive | inactive | inactive | inactive | inactive | inactive | inactive | inactive | inactive |  | inactive |  |  |  |
| C[C@]12CCC(=O)C=C1CC[C@@H]1[C@@H]2[C@@H](O)C[C@@]2(C)[C@H]1CC[C@]2(O)C(=O)COC(=O)CCC(=O)O | inactive | inactive |  |  | inactive | inactive | inactive |  | inactive | inactive | inactive | inactive | inactive | inactive | inactive | inactive | 0.848 µM [inconclusive] (active) |  | inactive |
| S=c1[nH]c2ccccc2s1 |  | inactive | inactive | 26.6 µM (active) and 27.3 µM (active) | inactive | inactive | inactive | inactive | inactive | inactive | inactive | inactive | inactive | inactive | inactive | inactive | inactive | inactive |  |
| Cc1ccc(O)c(C(C)(C)C)c1 | inactive |  |  | 5.44 µM (active) and 27.3 µM (active) | inactive | inactive | inactive | inactive | inactive | inactive | inactive | inactive | inactive | inactive | inactive | inactive |  | inactive |  |
| Nc1ccc2c3c(cccc13)-c1ccccc1-2 | inactive |  |  | 4.91 µM (active) | inactive | 39.8 µM (active) |  |  |  |  |  | inactive | inactive |  | 39.8 µM [fluorescent] (active) |  |  |  |  |
| CCOC(=O)c1nc(C(Cl)(Cl)Cl)n(-c2ccc(Cl)cc2Cl)n1 | inactive | inactive |  |  | inactive | inactive | inactive | inactive | inactive | inactive | inactive | inactive | inactive | inactive | inactive | inactive |  |  |  |
| O=C(OCC1CO1)C1CCCCC1C(=O)OCC1CO1 (stereo not given) |  | inactive | inactive | inactive | inactive | inactive | inactive | inactive | inactive | inactive | inactive | inactive | inactive | inactive | inactive | inactive | inactive |  | inactive |
| CCc1cc(Cc2cc(CC)c(N)c(CC)c2)cc(CC)c1N | inactive | inactive |  | 27.3 µM (active) | inactive | inactive | inactive |  | inactive | inactive | inactive | inactive | inactive | inactive | inactive |  |  | 43.6 µM (active) |  |
| O=c1[nH]sc2ccccc12 | inactive | inactive |  | 27.3 µM (active) | inactive | inactive | inactive | inactive | inactive | inactive | inactive | inactive | inactive | inactive | inactive | inactive |  |  |  |

— PubChem BioAssay (Tox21)
